Experimental findings from ChEMBL document CHEMBL3433997, “St. Jude Leishmania screening dataset” (2016) are described below.

What all share (assay type): functional
Assay [1] addresses Solute carrier family 2, facilitated glucose transporter member 1 (Homo sapiens) (UniProt P11166). Kind of assay: ST_JUDE_LEISH: Cytotoxicity at 2uM final concentration against transgenic Leishmania Mexicana promastigotes LmGLUT1 that are glucose transport deficient and complemented with the human glucose transporter GLUT1. Activity is measured by DNA content using SYBR green in vitro.

The target in assay [2] is Hexose transporter 1 (Plasmodium falciparum) (UniProt O97467). Kind of assay: ST_JUDE_LEISH: Cytotoxicity at 2uM final concentration against transgenic Leishmania Mexicana promastigotes LmPfHT that are glucose transport deficient and complemented with the Plasmodium falciparum hexose transporter. Activity is measured by DNA content using SYBR green in vitro.
Assay [3] deals with Glucose transporter (Leishmania mexicana) (UniProt O61059). Briefly: ST_JUDE_LEISH: Cytotoxicity at 2uM final concentration against transgenic Leishmania Mexicana promastigotes LmGT2 that are glucose transport deficient and complemented with the L. Mexicana glucose transporter 2. Activity is measured by DNA content using SYBR green in vitro.

Solute carrier family 2, facilitated glucose transporter member 1 (Homo sapiens), sequence (P11166 whole entry): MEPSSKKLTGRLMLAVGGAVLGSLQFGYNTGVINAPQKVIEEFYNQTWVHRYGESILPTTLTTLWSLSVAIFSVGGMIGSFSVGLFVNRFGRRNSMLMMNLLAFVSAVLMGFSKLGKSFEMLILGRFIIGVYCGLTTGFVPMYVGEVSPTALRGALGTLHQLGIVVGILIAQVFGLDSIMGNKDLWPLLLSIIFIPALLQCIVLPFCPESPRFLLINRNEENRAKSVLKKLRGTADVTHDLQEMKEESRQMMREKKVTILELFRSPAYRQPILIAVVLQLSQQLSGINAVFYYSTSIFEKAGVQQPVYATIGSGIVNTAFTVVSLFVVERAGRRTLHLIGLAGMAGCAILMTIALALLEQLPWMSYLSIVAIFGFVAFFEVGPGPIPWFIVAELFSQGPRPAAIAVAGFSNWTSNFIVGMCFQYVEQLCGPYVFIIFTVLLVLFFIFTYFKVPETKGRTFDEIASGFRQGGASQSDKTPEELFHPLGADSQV

In the case of `CC(C)n1cc2c(ccc3nc(N)nc(N)c32)n1`, the inhibition (as a rule, the change of the read-out against control, counted positive when it falls) came out at 7.23% in assay [1], 17.1% in assay [2] and 5.96% in assay [3].

Take `CC(C)c1sc(N2CCCCC2)nc1C(=O)Nc1ccc(F)cc1C(F)(F)F`: the inhibition in assay [1] worked out at 2.82%; in assay [2], 0.82%; in assay [3], 2.35%.

As to `CC1(C)NC(N)=NC(=N)N1OCCOc1cccc(C(F)(F)F)c1`, the inhibition in assay [1] amounted to 1.04%; in assay [2], 0.2%; in assay [3] it was 2.45%.

Consider `COc1ccc2nccc([C@@H](O)CN3CCC(NCc4cc5ccccc5nn4)CC3)c2c1`, for which the inhibition was 6.88% in assay [1], 7.17% in assay [2] and 7.16% in assay [3].

As to `CNC(=O)COC(=O)c1c2c(nc3ccccc13)C(=Cc1ccc3c(c1)OCO3)CCC2`, the inhibition was 1.88% in assay [1], -1.19% in assay [2] and 0.04% in assay [3].

Regarding `COc1ccc2cc(C(C)NC3CCN(c4cccc(NC(=O)c5ccncc5)c4)CC3)ccc2c1` (stereo not given), the inhibition in assay [1] was 0.03%; in assay [2], -0.06%; in assay [3] it was -1.47%.

As to `Cc1nc2nc(N)nc(N)c2c(C)c1Cc1ccc(C(N)=O)cc1`, the results for the inhibition in assay [1], in assay [2] and in assay [3] were 1.68%, 1.64% and 0.21%, respectively.

As for `CCOc1cc(C2C(C(=O)OC(C)C)=C(C)NC3=C2C(=O)CC(c2ccc(Cl)cc2)C3)ccc1OC(C)=O` (stereo not given), the inhibition in assay [1] worked out at 6.58%; in assay [2] it was 6.64%; in assay [3] it was 6.55%.

Consider `COc1ccc(CNCc2ccsc2)cc1-c1ccc(OC)c(S(=O)(=O)NCCN2CCCC2)c1`, for which the results for the inhibition in assay [1], in assay [2] and in assay [3] were 1.22%, 1.92% and -1.86%, respectively.

For the molecule `CC[C@H](C)CNC(=O)c1cncc(-c2cccc(CNC3Cc4ccccc4C3)c2)c1`, the figures for the inhibition in assay [1], in assay [2] and in assay [3] were -0.1%, 0.31% and -1.15%, respectively.

Turning to `O=C(Nc1ccc(OC2CCN(Cc3ccc(F)cc3)C2)c(Cl)c1)c1ccsc1` (stereo not given), the inhibition in assay [1] was 4.02%; in assay [2], 3.33%; in assay [3] it was 1.2%.

Consider `O=S(=O)(NCCN1CCCC1)c1ccc(-c2cccc(CNC3Cc4ccccc4C3)c2)cc1F`, for which the inhibition in assay [1] is 7.61%; in assay [2], 2.53%; in assay [3] it was 3.93%.

As for `CNC(=O)c1cnc(Nc2ccc(N3CCOCC3)cc2)nc1Nc1cccc(OC)c1`, the results for the inhibition in assay [1], in assay [2] and in assay [3] were -0.53%, -1.08% and -2.23%, respectively.

For the molecule `CCc1cn2c3c(cc(C(=O)N[C@@H](Cc4ccccc4)[C@H](O)CNC4CC4)cc13)N(CC)S(=O)(=O)CC2`, the values for the inhibition in assay [1], in assay [2] and in assay [3] were -0.74%, -0.31% and 0.02%, respectively.

Turning to `O=C(NCc1cccc(C(F)(F)F)c1)C1CCCN(C(=O)c2ccc(O)c(-c3ccc(Cl)c(Cl)c3)c2)C1` (stereo not given), the inhibition in assay [1] came out at 3.46%; in assay [2] it was 2.95%; in assay [3], 3.95%.

In the case of `O=C(NCCc1ccc(Cl)c(Cl)c1)[C@@H]1CCCN1C(=O)c1ccc(O)c(-c2cccc(C(F)(F)F)c2)c1`, the inhibition in assay [1] is 1.34%; in assay [2], -0.04%; in assay [3] it was -2.44%.

`CN(C)CCn1cc(C(=O)c2cc(Cl)ccc2O)cc1-c1nc2ccccc2c(=O)[nH]1`: the results for the inhibition in assay [1], in assay [2] and in assay [3] were 0.7%, -0.71% and -2.96%, respectively.

In the case of `COc1cc(CCNCC(O)c2ccc([N+](=O)[O-])c(OCc3ccccc3)c2)cc(OC)c1OC` (stereo not given), the figures for the inhibition in assay [1], in assay [2] and in assay [3] were -0.46%, 1.28% and 0.48%, respectively.

On to `c1ccc(-c2cc(NCCCCCCCCNc3cc(-c4ccccc4)nc4ccccc34)c3ccccc3n2)cc1`, for which the inhibition amounted to 105% in assay [1], 104% in assay [2] and 83.4% in assay [3].

For the molecule `Oc1ccc(CCNc2nc(NCc3ccccc3-c3ccc(C(F)(F)F)cc3)nc(NC3CCNCC3)n2)cc1`, the figures for the inhibition in assay [1], in assay [2] and in assay [3] were 1.32%, 0.48% and 0.66%, respectively.

For the molecule `CCN(CC)CCN(Cc1ccc(-c2ccc(C(F)(F)F)cc2)cc1)C(=O)Cn1cc(CCCCc2cccc(F)c2F)c(=O)c2ccccc21`, the inhibition in assay [1] worked out at 7.95%; in assay [2] it was 6.93%; in assay [3], 10.4%.

On to `CCC1(CC)C(=O)N=C(N2CCCCC2)N(C)C1=O`, for which the inhibition stood at 19% in assay [1], 14.2% in assay [2] and 5.99% in assay [3].

Consider `CN(C(=O)c1ccc(Br)cc1)c1ccccc1[N+](=O)[O-]`, for which the inhibition was -1.57% in assay [1], -1.07% in assay [2] and -2.57% in assay [3].

As to `CN1CCN(c2ccc(Nc3c(C(N)=O)cnc4cc(-c5ccoc5)ccc34)cc2C(F)(F)F)CC1`, the inhibition in assay [1] is 2.31%; in assay [2], 2.21%; in assay [3], 2.01%.

On to `CN(C)c1ccc(CN2CCCCC(NC(=O)c3cc(-c4ccccc4Cl)cs3)C2)cc1` (stereo not given), for which the inhibition in assay [1] turned out to be 2.84%; in assay [2] it was 2.86%; in assay [3] it was 4.6%.

Consider `CN(C)C=Nc1ccc(OCCCCCCOc2ccc(N=CN(C)C)cc2)cc1`, for which the inhibition worked out at 3.14% in assay [1], 3.26% in assay [2] and 2.37% in assay [3].

Consider `Nc1ncc(-c2ccsc2)c2ccc(-c3ccc4cn[nH]c4c3)cc12`, for which the values for the inhibition in assay [1], in assay [2] and in assay [3] were 3.11%, 1.38% and 5.29%, respectively.

Consider `Cc1noc(C)c1C(=O)N1CCCC(c2[nH]c3c(C)cccc3c2-c2ccncc2)C1` (stereo not given), for which the inhibition in assay [1] is 2.42%; in assay [2] it was 3%; in assay [3] it was 2%.

With `CC(C)(C)N1CCC(N(Cc2ccc(-c3ccc(C(F)(F)F)cc3)cc2)C(=O)Cn2c(CCc3cccc(F)c3F)cc(=O)c3cccnc32)CC1`, the figures for the inhibition in assay [1], in assay [2] and in assay [3] were -0.12%, -1.34% and -1.6%, respectively.

As to `O=C(NCc1ccc(Cl)c(Cl)c1)c1ccc(C2CCCN(Cc3ccc4[nH]cnc4c3)C2)cc1` (stereo not given), the inhibition was found to be 5% in assay [1], 9.77% in assay [2] and 6.17% in assay [3].

Consider `CC(C)(C)c1ccc(Cn2c(=N)n(CC(=O)c3ccc(-c4ccccc4)cc3)c3ccccc32)cc1`, for which the inhibition in assay [1] was 0.71%; in assay [2], -0.1%; in assay [3], -0.07%.

`O=c1c2c([nH]c3cc(Cl)ccc13)CCCC2`: the values for the inhibition in assay [1], in assay [2] and in assay [3] were 4.95%, 3.08% and 3.09%, respectively.

For the molecule `O=C(/C=C/c1ccc(Cl)c(Cl)c1)N1CCC(CN2CCC(Cc3c[nH]c4ccccc34)CC2)CC1`, the inhibition in assay [1] turned out to be 4.43%; in assay [2], 4.8%; in assay [3] it was 3.96%.

For the molecule `O=C(Nc1ccc(-c2ccc(-c3nc4ccccc4[nH]3)s2)cc1)Nc1ccsc1`, the inhibition in assay [1] was 0.72%; in assay [2] it was -0.46%; in assay [3], 4.17%.

Turning to `CCc1ccc(CN2CCC(CNC(=O)c3cc(-c4ccccc4F)cs3)C2)cc1` (stereo not given), the inhibition is 1.55% in assay [1], -3.47% in assay [2] and 1.83% in assay [3].
